Measured values reported in PubChem BioAssay (NCI).
Compounds without any hit were thinned out: in the full panel of roughly 83,000, 20% have a hit.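 Activity criterion: percent growth below 10, measured after cells in 96-well plates were exposed to a single compound concentration for 48 hours.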 Unmarked numbers belong to inactive results. Active and inactive are the calls of the source.

Tests used:
Experiment in all cases: NCI-60 one-dose screen, 48 h (100 = growth as untreated, 0 = no growth, -100 = all killed)
Conditions in all cases: 10 µM unless noted
NCI-H23 lung = test system: NCI-H23 lung
NCI-H226 lung = test system: NCI-H226 lung
NCI-H322M lung = test system: NCI-H322M lung
HOP-62 NSCLC = test system: HOP-62 NSCLC
NCI-H460 lung = test system: NCI-H460 lung
HOP-92 NSCLC = test system: HOP-92 NSCLC
NCI-H522 lung = test system: NCI-H522 lung
A549/ATCC NSCLC = test system: A549/ATCC NSCLC
786-0 renal = test system: 786-0 renal
COLO 205 colon = test system: COLO 205 colon
DU-145 prostate = test system: DU-145 prostate
K-562 leukemia = test system: K-562 leukemia
MALME-3M melanoma = test system: MALME-3M melanoma
MDA-MB-231 breast = test system: MDA-MB-231 breast
RXF 393 renal = test system: RXF 393 renal
SF-268 CNS = test system: SF-268 CNS
SF-295 CNS = test system: SF-295 CNS
SF-539 CNS = test system: SF-539 CNS
UACC-257 melanoma = test system: UACC-257 melanoma
M14 melanoma = test system: M14 melanoma

Row | SMILES | growth (NCI-H23 lung) | growth (NCI-H226 lung) | growth (NCI-H322M lung) | growth (HOP-62 NSCLC) | growth (NCI-H460 lung) | growth (HOP-92 NSCLC) | growth (NCI-H522 lung) | growth (A549/ATCC NSCLC) | growth (786-0 renal) | growth (COLO 205 colon) | growth (DU-145 prostate) | growth (K-562 leukemia) | growth (MALME-3M melanoma) | growth (MDA-MB-231 breast) | growth (RXF 393 renal) | growth (SF-268 CNS) | growth (SF-295 CNS) | growth (SF-539 CNS) | growth (UACC-257 melanoma) | growth (M14 melanoma)
1 | CCn1cc(C(=O)N/N=C/c2cccs2)c(=O)c2cc(F)c(N3CCNC(C)C3)c(F)c21 (stereo not given) | 89.8% | 76% | 84.1% | 72.4% | 23.6% | 53.8% | 71.1% | 44% | 67.8% | -41.7% (active) | 48.3% | -39% (active) | -36.7% (active) | 41% | 16.2% | 79.1% | 85.3% | 84.2% | 108% | 49.4%
2 | CN([O-])c1nc(N(C)[O-])nc(N2CCOCC2)n1.CN([O-])c1nc(N(C)[OH2+])nc(N2CCOCC2)n1.[Fe+3] | 100% [100 µM] | 101% [100 µM] | 104% [100 µM] | 165% [100 µM] | 36.1% [100 µM] | 61.7% [100 µM] | 52.9% [100 µM] | 72.7% [100 µM] | 114% [100 µM] | 144% [100 µM] | 63.1% [100 µM] | 16.7% [100 µM] | 118% [100 µM] | 110% [100 µM] | 75.5% [100 µM] | -14.2% [100 µM] (active) | 10.3% [100 µM] | 108% [100 µM] | 96.2% [100 µM] | 91.7% [100 µM]
3 | O=S(=O)(NCCNc1cc(-c2c(-c3cccc(O)c3)nc3sccn23)ccn1)c1ccc(C(F)(F)F)cc1 | 51.9% | 38.1% | 61.5% | 71.8% | 21.1% | 61.9% | 38.1% | 28.6% | 38.6% | 42.6% | 43.1% | 22.8% | 57.8% | 53.2% | 42.1% | 34.9% | 31.2% | 62.3% | 51.8% | 36.9%
4 | CSc1nc2sc3c(c2c(=O)n1-c1ccc([N+](=O)[O-])cc1)CCCCC3 | 90.8% | 94% | 88.8% | 73.4% | 74.7% | 94.6% | 81% | 81.1% | 95.7% | 99% | 99% | 94.1% | 91.4% | 75.3% | 84.1% | 98.7% | 68.8% | 95.3% | 91.2% | 94.9%
5 | O=c1oc2ccc([N+](=O)[O-])cc2cc1Br | 107% | 98.4% | 108% | 104% | 107% | 83.7% | 97.9% | 108% | 112% | 105% | 109% | 102% | 107% | 109% | 108% | 103% | 98.8% | 82.2% | 104% | 104%
6 | CN1CCN(c2ccc(NC(=O)c3nc4ccc5[nH]ncc5c4c4c3CCCC4)cc2C(F)(F)F)CC1 | 90.2% | 80% | 86.3% | 72.2% | -55.4% (active) | 49.2% | 76.7% | 60.2% | 34.3% | 59.3% | -27.9% (active) | 7.04% (active) | 33.1% | 45.8% | 72.3% | 78% | 97.9% | 89.6% | 98.7% | 79.5%
7 | COC(=O)c1c2c(c(C)[n+]([O-])c1C)C(=O)C=C(NCc1ccc(OC)cc1)C2=O | -38.8% (active) | -8.68% (active) | -6.26% (active) | 3.79% (active) | -3.91% (active) | -35.3% (active) | -19.5% (active) | -18.4% (active) | 3.11% (active) | -54% (active) | -83.7% (active) | 0.821% (active) | -97.4% (active) | -6.3% (active) | -32.7% (active) | -22.4% (active) | -62.5% (active) | -80.7% (active) | -77% (active) | -84.6% (active)
